Laboratory results published in PubChem BioAssay AID1893 (NMMLSC, 2009).
Screen size: about 5,900 compounds; about 120 (2%) were called active. The list is a sample of the results. A number with no mark means an inactive call. Cut-off read from the data, not from the text of the source: active = percent response mostly above about 71% (no sharp cut-off); inactive = mostly below about 38%.

The compounds below were run on MEKK2 (MAP3K2) mutant PB1 domain binding MEK5, human (assay: mutant MEKK2 PB1-MEK5 binding signal retest – biochemical, single concentration, multiplex bead flow cytometry, confirmation (AID 1893;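 note: higher means compound restores mutant binding toward wildtype level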)). Conditions: Alexa488-MEK5 binding to MEKK2 mutant, at 10 µM, stronger effect = higher value.

Structure (SMILES) | percent response
COc1cc2c(cc1OC)CN(C(=O)c1ccc(S(=O)(=O)N3CCCCCC3)cc1)CC2 | -1%
CC(C)c1ccc(C(=O)NCCCc2ccccc2)cc1 | -5%
COc1ccccc1OCCNCC(O)COc1cccc2[nH]c3ccccc3c12 (stereo unspecified) | 34%
CN(C)CCCNC(=S)N1CCN(c2nc(-c3ccccc3)cs2)CC1 | 14%
Cc1cccc(/C=N/NC(=O)CNc2cccc3ccccc23)n1 | 5%
CCc1nnc(NC(=O)c2sc3nc(C)cc(COC)c3c2N)s1 | 7%
N=C1/C(=C/c2cccn2-c2cccc([N+](=O)[O-])c2)C(=O)N=C2SC=CN12 | -6%
CN1C(=O)/C(=C\c2ccc(-c3ccccc3)o2)SC1=S | -31%
O=C(NCCN1CCOCC1)[C@H](Cc1ccccc1)N1C(=O)c2ccccc2C1=O | 2%
C[C@H]1CCC(=O)N([C@H](CSc2ccccc2)Cc2ccccc2)CC1 | 8%
O=c1[nH]c(=S)[nH]c2[nH]c(=S)[nH]c12 | -2%
CCCn1c(=N)n(CC(=O)c2ccc(Cl)c(Cl)c2)c2ccccc21 | 33%
COC(=O)CCc1sc(Nc2ccc(Br)cc2)nc1-c1ccc(OC)cc1 | 9%
COc1cccc(OCC(=O)NNC(=O)c2cnccn2)c1 | -1%
CC(C)CC(=O)N1CCN(Cc2ccccc2Br)CC1 | 3%
COc1cc(Br)c(-c2sc(Nc3ccccc3)n[n+]2-c2ccccc2)cc1OC | 14%
Cc1ccc(C)c(CN2CCC(CNC(=O)Nc3ccc(C)c(F)c3)CC2)c1 | 20%
CCN1CCN(c2ccc(S(=O)(=O)N3CCCCC3)cc2NC(=O)Cc2c(Cl)cccc2Cl)CC1 | 20%
CNC(=O)/C(=C\C=C\c1ccccc1)NC(=O)c1ccc([N+](=O)[O-])cc1 | 7%
CCN(CC)CCOc1ccc2c(c1)C(=NNC(=O)c1ccccn1)c1cc(OCCN(CC)CC)ccc1-2 | 75% (active)
CC(C)CC(=O)NC(=S)NCc1ccccc1 | -3%
C=CCN1C=C2C(=O)C(C)(OC(=O)CCc3ccccc3)C(=O)C=C2C=C1c1ccc(C#N)cc1 (stereo unspecified) | -1%
O=C(NC1CCN(Cc2ccccc2)CC1)c1ccc(Oc2cc(Cl)cc(Cl)c2)o1 | 10%
CN1CCN(/N=C/c2ccc(C#N)cc2)CC1 | -4%
COc1cc(NC(=S)NCc2ccco2)c(OC)cc1Cl | 3%
Clc1ccc(-c2nnc(SCc3nc4ccccc4s3)o2)cc1 | -4%
